PubChem BioAssay (NCATS)
Values without a mark were called inactive. Results filed as inconclusive are left out. Where a call stands in place of a potency, no number is given. The source made the active and inactive calls. Unless noted, calls follow the shape of the dose curve; as a rule, active = well fitted curve in the direction sought with a large enough effect; inconclusive = small, poorly fitted or top-dose-only effect, or another doubt; inactive = no such curve, though single readings can be large; an effect the other way counts as inactive or inconclusive.

Legend:
MKL-2 = assay: qHTS assay to identify novel small-molecules to repurpose for Merkel cell carcinoma treatment (AID 1296009); conditions: MCC and control cell lines, CellTiter-Glo viability, 72 h; series mostly up to 46 µM; also: nearly all actives have a fitted effect of over 60% in size
Summary of the method: (§1)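 After compound transfer in DMSO, plates were kept 72 hr at 37 degree celsius. Luminescent ATP signal from CellTiter-Glo served as viability measure, normalized against DMSO and no-cell controls.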

NIH3T3 = assay: as above; conditions: MCC and control cell lines, CellTiter-Glo viability, 72 h; at 44.8 µM (top of the series) unless noted
Summary of the method: as §1

UISO = assay: as above; conditions: MCC and control cell lines, CellTiter-Glo viability, 72 h; series mostly up to 46 µM
Summary of the method: as §1

WaGa = assay: as above; conditions: MCC and control cell lines, CellTiter-Glo viability, 72 h; series mostly up to 46 µM
Summary of the method: as §1

C33A = assay: Primary qHTS to identify gynecologic anti-cancer compounds using libraries of approved drugs and bioactive compounds (AID 1345084); conditions: Gynecologic cancer cell panel viability, ATPlite luminescence, 48 h; series mostly up to 57.5 µM; also: nearly all actives have a fitted effect of over 55% in size
Summary of the method: (§2)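 Cytotoxicity screen measuring ATP content by luciferase luminescence. Each compound is applied at five concentrations for 48 h at 37 C with 5% CO2.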

CAOV3 = assay: as above; conditions: Gynecologic cancer cell panel viability, ATPlite luminescence, 48 h; series mostly up to 57.5 µM
Summary of the method: as §2

CASKI = assay: as above; conditions: Gynecologic cancer cell panel viability, ATPlite luminescence, 48 h; series mostly up to 57.5 µM
Summary of the method: as §2

Es-2 = assay: as above; conditions: Gynecologic cancer cell panel viability, ATPlite luminescence, 48 h; series mostly up to 57.5 µM
Summary of the method: as §2

HeLa = assay: as above; conditions: Gynecologic cancer cell panel viability, ATPlite luminescence, 48 h; series mostly up to 57.5 µM
Summary of the method: as §2

Hek293T = assay: as above; conditions: Gynecologic cancer cell panel viability, ATPlite luminescence, 48 h, control line for the selectivity index; series mostly up to 57.5 µM
Summary of the method: as §2

JEG-3 = assay: as above; conditions: Gynecologic cancer cell panel viability, ATPlite luminescence, 48 h; series mostly up to 57.5 µM
Summary of the method: as §2

OV90 = assay: as above; conditions: Gynecologic cancer cell panel viability, ATPlite luminescence, 48 h; series mostly up to 57.5 µM
Summary of the method: as §2

PA-1 = assay: as above; conditions: Gynecologic cancer cell panel viability, ATPlite luminescence, 48 h; series mostly up to 57.5 µM
Summary of the method: as §2

SKOV3 = assay: as above; conditions: Gynecologic cancer cell panel viability, ATPlite luminescence, 48 h; series mostly up to 57.5 µM
Summary of the method: as §2

Tov-21-G = assay: as above; conditions: Gynecologic cancer cell panel viability, ATPlite luminescence, 48 h; series mostly up to 57.5 µM
Summary of the method: as §2

Tov112D = assay: as above; conditions: Gynecologic cancer cell panel viability, ATPlite luminescence, 48 h; series mostly up to 57.5 µM
Summary of the method: as §2

[1] = Drug repurposing screens with cells derived from glioblastoma tumor samples (AID 1345199); conditions: GBM patient neurospheres viability, ATP luminescence, 48 h; also: nearly all actives have a fitted effect of over 40% in size; also: potency is read from the fitted curve at half-maximal effect
Summary of the method: (§3)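 Four patient lines of CD133+ GBM neurospheres were screened at several concentrations; hits were retested in those lines plus three slower-growing GBM lines, using 48-hour treatment and ATP-based viability.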

astro = assay: as above; conditions: viability, ATP luminescence, 48 h; series mostly up to 45.9 µM
Summary of the method: as §3

[2] = biological target: Nuclear receptor subfamily 1 group I member 2 (Rattus norvegicus) (UniProt Q9R1A7); assay: qHTS assay for small molecule activators of the rat pregnane X receptor (rPXR) signaling pathway (AID 651751; call rule not given here); conditions: rPXR reporter cells, luciferase (One-Glo), 24 h
[3] = at 45.9 µM (top of the series), tumour line B
[4] = at 45.9 µM (top of the series), tumour line D
[5] = at 46 µM (top of the series), tumour line A
[6] = at 46.1 µM (top of the series), tumour line C

Sequence of Nuclear receptor subfamily 1 group I member 2 (Rattus norvegicus) (Q9R1A7 whole entry, looked up): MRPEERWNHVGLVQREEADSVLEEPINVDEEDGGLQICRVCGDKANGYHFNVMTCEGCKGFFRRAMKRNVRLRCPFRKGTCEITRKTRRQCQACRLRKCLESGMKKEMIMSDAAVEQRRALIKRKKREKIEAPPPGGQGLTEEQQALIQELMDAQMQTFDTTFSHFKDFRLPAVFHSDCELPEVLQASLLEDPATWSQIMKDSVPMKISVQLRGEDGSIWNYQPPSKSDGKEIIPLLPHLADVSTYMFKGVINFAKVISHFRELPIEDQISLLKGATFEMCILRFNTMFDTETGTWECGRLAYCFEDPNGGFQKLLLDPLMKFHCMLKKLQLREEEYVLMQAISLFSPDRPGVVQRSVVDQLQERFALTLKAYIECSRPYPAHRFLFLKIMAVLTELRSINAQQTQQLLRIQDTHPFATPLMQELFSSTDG

## CC(C)(C(=O)O)c1ccc(C(O)CCCN2CCC(C(O)(c3ccccc3)c3ccccc3)CC2)cc1 (stereo unspecified)
MKL-2
  Potency: inactive
NIH3T3
  outcome: inactive
UISO
  Potency: inactive
WaGa
  Potency: inactive
C33A
  Potency: inactive
CAOV3
  Potency: inactive
CASKI
  Potency: inactive
Es-2
  Potency: inactive
HeLa
  Potency: inactive
Hek293T
  Potency: inactive
JEG-3
  Potency: inactive
OV90
  Potency: inactive
PA-1
  Potency: inactive
SKOV3
  Potency: inactive
Tov-21-G
  Potency: inactive
Tov112D
  Potency: inactive
[1]; [3]
  activity, negative = cell killing: 0.768%
[1]; [4]
  activity, negative = cell killing: 0.91%
[1]; [5]
  activity, negative = cell killing: -18.8%
[1]; [6]
  activity, negative = cell killing: 14%
astro
  Potency: inactive

## Cn1c(=O)c2c(ncn2CC2OCCO2)n(C)c1=O
MKL-2
  Potency: inactive
NIH3T3
  outcome: inactive
UISO
  Potency: inactive
WaGa
  Potency: inactive
C33A
  Potency: inactive
CAOV3
  Potency: inactive
CASKI
  Potency: inactive
Es-2
  Potency: inactive
HeLa
  Potency: inactive
Hek293T
  Potency: inactive
JEG-3
  Potency: inactive
OV90
  Potency: inactive
PA-1
  Potency: inactive
SKOV3
  Potency: inactive
Tov-21-G
  Potency: inactive
Tov112D
  Potency: inactive
[1]; [3]
  activity, negative = cell killing: -0.596%
[1]; [4]
  activity, negative = cell killing: -3.46%
[1]; [5]
  activity, negative = cell killing: -20.3%
[1]; [6]
  activity, negative = cell killing: -4.14%
astro
  Potency: inactive

## CNC(=O)Oc1ccc2c(c1)[C@]1(C)CCN(C)[C@@H]1N2C
MKL-2
  Potency: inactive
NIH3T3
  outcome: inactive
UISO
  Potency: inactive
WaGa
  Potency: inactive
C33A
  Potency: inactive
CAOV3
  Potency: inactive
CASKI
  Potency: inactive
Es-2
  Potency: inactive
HeLa
  Potency: inactive
Hek293T
  Potency: inactive
JEG-3
  Potency: inactive
OV90
  Potency: inactive
PA-1
  Potency: inactive
SKOV3
  Potency: inactive
Tov-21-G
  Potency: inactive
Tov112D
  Potency: inactive
[1]; [3]
  activity, negative = cell killing: -15.9%
[1]; [4]
  activity, negative = cell killing: -13.4%
[1]; [6]
  activity, negative = cell killing: -13.5%
[1]; tumour line A
  Potency: 35.5 µM (active)
astro
  Potency: inactive
[2]
  max response: 1.34%

## Cn1cc[nH]c1=S
MKL-2
  Potency: inactive
NIH3T3
  outcome: inactive
UISO
  Potency: inactive
WaGa
  Potency: inactive
C33A
  Potency: inactive
CAOV3
  Potency: inactive
CASKI
  Potency: inactive
Es-2
  Potency: inactive
HeLa
  Potency: inactive
Hek293T
  Potency: inactive
JEG-3
  Potency: inactive
OV90
  Potency: inactive
PA-1
  Potency: inactive
SKOV3
  Potency: inactive
Tov-21-G
  Potency: inactive
Tov112D
  Potency: inactive
[1]; at 20 µM (top of the series), tumour line C
  activity, negative = cell killing: 3.07%
[1]; at 21.2 µM (top of the series), tumour line B
  activity, negative = cell killing: -12.9%
[1]; at 21.2 µM (top of the series), tumour line D
  activity, negative = cell killing: -12.3%
[1]; at 21.3 µM (top of the series), tumour line A
  activity, negative = cell killing: -28.7%
astro
  Potency: inactive

## CCC(=O)c1ccc(O)cc1
MKL-2
  Potency: inactive
NIH3T3
  outcome: inactive
UISO
  Potency: inactive
WaGa
  Potency: inactive
C33A
  Potency: inactive
CAOV3
  Potency: inactive
CASKI
  Potency: inactive
Es-2
  Potency: inactive
HeLa
  Potency: inactive
Hek293T
  Potency: inactive
JEG-3
  Potency: inactive
OV90
  Potency: inactive
PA-1
  Potency: inactive
SKOV3
  Potency: inactive
Tov-21-G
  Potency: inactive
Tov112D
  Potency: inactive
[1]; [3]
  activity, negative = cell killing: -5.56%
[1]; [4]
  activity, negative = cell killing: -10.1%
[1]; [5]
  activity, negative = cell killing: -28.1%
[1]; [6]
  activity, negative = cell killing: -21.6%
astro
  Potency: inactive
